Shown is part of a subset that was picked to be rich in hits.
CBX7 inh – CBX7 chromodomain binding inhibitors, primary screen, biochemical, AlphaScreen | Chromobox protein homolog 7 (Homo sapiens), O95931 | hit rate 1.1% among 66,000 | normalised signal (fraction of DMSO) (no concentration beside the values) | AlphaScreen His6-CBX7 / biotin-H3K27me3 peptide binding; stronger effect = lower value; in the data active = normalised signal below about 0.5
Target sequence (O95931 whole entry, looked up): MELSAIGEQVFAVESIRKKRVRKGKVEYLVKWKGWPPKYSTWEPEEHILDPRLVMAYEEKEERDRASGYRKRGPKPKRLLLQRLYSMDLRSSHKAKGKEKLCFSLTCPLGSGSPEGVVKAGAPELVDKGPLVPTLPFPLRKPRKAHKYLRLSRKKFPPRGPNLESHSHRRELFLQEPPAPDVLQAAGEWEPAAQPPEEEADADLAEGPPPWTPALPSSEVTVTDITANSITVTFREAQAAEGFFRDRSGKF
Starred values were filed as active, the others as inactive; ! = not active in a repeat.

SMILES	CBX7 inh
O=S(=O)(c1ccc(Cl)cc1)c1nc(-c2ccccc2F)oc1N1CCCCCC1	0.69
COc1ccc(CN(C(=O)c2ccccc2)C2CCS(=O)(=O)C2)cc1 (stereo unspecified)	1.1
Cc1ccc(S(=O)(=O)N2CCCC(C(=O)NCc3ccc(F)cc3)C2)cc1 (stereo unspecified)	1.1
COc1ccc(S(=O)(=O)CCc2nnc(NC(=O)c3ccc(C)cc3)s2)cc1	1.1
COc1ccc(Nc2cc(C(=O)N3CCCC3)c3ccccc3n2)c(OC)c1	0.93
COc1ccccc1-n1cnc2cc(NCc3ccc(N(C)C)cc3)ccc21	0.24*
COc1ccc(Cc2noc(Cc3c(F)cccc3Cl)n2)cc1	1.4
CCOC(=O)C1CCCN(C(=O)CCC(=O)Nc2ccc3nc(N4CCC(C)CC4)cc(C)c3c2)C1 (stereo unspecified)	1
Cc1ccc2c(c1)C(c1ccc(F)cc1)N(C(=O)C1CCCCC1)CC(=O)N2 (stereo unspecified)	0.97
CCCCNC(=O)CN1C(=O)COc2ccc(C(C)(C)C)cc21	0.93
Cc1cccc(CN2CCN(CC(=O)NC3CCCCC3)C2=O)c1	1
COc1ccc(-c2cc3nc(C)c(CCC(=O)NCc4ccccn4)c(C)n3n2)c(OC)c1	1
O=C(Nc1cccc(-c2nc3ccccc3s2)c1)c1ccc(S(=O)(=O)N2CCCCC2)cc1	1
Cc1ccc(NC(=O)CSc2nc3c(c(=O)[nH]2)CCC3)c(Cl)c1	0.96
CC(C)(C)n1cnc2cc(NCc3ccccc3Cl)ccc21	0.4*
Cc1ccc(-c2nn3c(C)nnc3s2)cc1NC(=O)Cc1ccc(Cl)cc1	0.98
CC(C)NC(=O)Cn1nc(-c2ccccc2)c2cc(Cl)ccc21	1
O=C(Nc1nc(N2C(=O)c3ccccc3C2=O)n(-c2ccccc2)n1)c1ccc(F)cc1	0.09*
CN(CC(=O)Nc1c2c(nc3c1CCC3)CCCC2)Cc1ccccc1	0.24*
CCOC(=O)c1ccc(NC(=O)c2c(NCc3ccc(N(C)C)cc3)sc3c2CCC3)cc1	0.87
Cc1nnc(NC(=O)c2ccc(S(=O)(=O)N3CCCC3)cc2)o1	0.024*
COc1ccc(-n2cnc3cc(NCc4nc5ccccc5n4C)ccc32)cc1	0.41*
O=C(NC(c1ccccc1)c1ccccc1)C1CCCN(S(=O)(=O)c2cccc3cccnc23)C1 (stereo unspecified)	0.88
CCOC(=O)c1cnc2ccc(C)cc2c1Nc1ccc(C)cc1	1.1
Cc1ccsc1CCNc1ccc2nnc(-c3ccccc3)n2n1	0.84
SMILES	CBX7 inh
O=C(Nc1cccc(Cl)c1)c1cc(-c2ccccc2O)on1	1
C=CCN(CC=C)S(=O)(=O)c1ccc(C(=O)Nc2nnc(CC)o2)cc1	0.064*
CC(C)c1ccc(Nc2c(-c3ccccn3)nc3ccccn23)cc1	0.21*
O=C(NCCCn1ccnc1)c1ccc(C#Cc2ccccc2)cc1	0.11*
COc1cc2[nH]c(=O)n(Cc3ccc(C(=O)NCCc4ccccc4)cc3)c(=O)c2cc1OC	1.1
CC1CCN(S(=O)(=O)c2ccc3ncn(CC(=O)Nc4cccc(Cl)c4)c(=O)c3c2)CC1	0.99
COc1cccc(Nc2nc(-c3ccc(OC)c(Br)c3)cs2)c1	0.7
O=C(CCN1N=C(c2ccccc2)CCC1=O)NCc1ccc2c(c1)OCO2	1.1
CCCN1Cc2cccc(C(=O)NC3CCCCC3)c2C1=O	1
COc1ccc(-c2csc(Nc3ccccc3OC)n2)cc1	0.93
Cc1ccc(-c2csc(NC(=O)c3ccc(S(=O)(=O)N(C)c4ccccc4)cc3)n2)cc1	1
CCC(C)Sc1oc(-c2ccc(F)cc2)nc1S(=O)(=O)c1ccc(C)cc1 (stereo unspecified)	1
COc1ccc(-c2csc(Nc3ccc(Oc4ccccc4)cc3)n2)cc1Br	0.42*!
CN(c1ccccc1)S(=O)(=O)c1ccc(C(=O)Nc2nnc(-c3ccc(Cl)s3)o2)cc1	0.39*
Cc1ccc(-c2noc(CCC(=O)N3CCN(c4cccc(C)c4)C(C)C3)n2)cc1 (stereo unspecified)	1
Cc1ccc(OCc2nc(C#N)c(N3CCC(Cc4ccccc4)CC3)o2)cc1	0.6
COc1ccc(CNc2ccc3c(c2)ncn3C)c(OC)c1	0.96
Cc1ccc(OCC(O)CN2CCN(C)CC2)c(C)c1 (stereo unspecified)	1.2
COc1ccc(N2CCN(c3ccc4nnc(-c5ccc(F)cc5)n4n3)CC2)cc1	0.71
CC(C)CCNC(=O)c1cc(=O)n(Cc2ccc(Cl)cc2)c2ccccc12	1
COc1ccc(CC(=O)Nc2ccc(-c3noc(-c4ccccc4Br)n3)cc2)cc1	1.3
COc1ccc2[nH]c(C)c(CCNC(=O)Cn3nc(C(F)(F)F)cc3C)c2c1	0.79
O=C(COc1nsnc1N1CCCCC1)Nc1ccc(Br)cc1	1.1
COc1ccc(-n2cnc3cc(NCc4ccc(OC)c(OC)c4)ccc32)cc1	0.96
CCOCCCNC(=O)c1cc(Nc2ccc(OCC)cc2)nc2ccccc12	0.97
SMILES	CBX7 inh
O=C(Nc1nnc(-c2ccccc2)o1)c1ccc(Br)cc1	0.27*
O=C(CN1C(=O)CCSc2ccccc21)NCCCN1CCCC1	1
CCOC(=O)c1ccc(NC(=O)CSc2nnc(-c3cccnc3)o2)cc1	1
O=C(Cn1nnc(-c2ccccc2Cl)n1)Nc1ccc(OC(F)(F)F)cc1	1.1
C=CCN(CC=C)S(=O)(=O)c1ccc(C(=O)Nc2nnc(-c3cc(OC)cc(OC)c3)o2)cc1	0.94
O=C(CCc1ccccc1)NC(c1ccc(Cl)cc1)c1ccc2cccnc2c1O (stereo unspecified)	0.62
OC(C#CCN1CCOCC1)(c1ccccc1)c1cccs1 (stereo unspecified)	1.3
Cc1nc2cc(-c3cccc(F)c3)nn2c(C)c1CCC(=O)NCCCN1CCCC1=O	0.96
COc1ccc(-c2nc(-c3ccccc3)c(-c3cccs3)[nH]2)c(OC)c1	0.54
Cc1ccc(CNC(=O)c2oc3ccc(S(=O)(=O)N4CCCC4)cc3c2C)cc1	1
CC(c1ccccc1)c1nnc(NC(=O)c2ccc(Cl)cc2)s1 (stereo unspecified)	1.1
COc1ccc(S(=O)(=O)Nc2cccc(C)c2C)c2cccnc12	1
Oc1ccc(-c2nc(-c3ccccc3)c(-c3ccccc3)[nH]2)cc1	0.42*!
O=C(Nc1nc2ccccc2n1CCN1CCCCC1)c1cccc(Cn2cc(Br)cn2)c1	0.96
CCc1cc2c(oc(=O)c3ccccc32)c(CN2CCN(C)CC2)c1O	0.34*
COc1ccc(C(C(=O)NC2CCCCC2)N(Cc2ccccc2)c2ccccc2)cc1 (stereo unspecified)	1
Cc1cc(C)cc(NC(=O)CCc2c(C)nc3cc(-c4cccc(F)c4)nn3c2C)c1	1
CCCC(=O)NC(c1ccc(OC)cc1)c1cc(Cl)c2cccnc2c1O (stereo unspecified)	0.78
COc1ccc(-c2nn(C)c3sc(C(=O)N4CCC(C#N)CC4)cc23)cc1OC	0.99
Cc1ccc2c(c1)N(CCC(=O)NCc1ccccn1)C(=O)CO2	0.34*
O=C(Nc1nnc(-c2ccccc2)o1)c1ccc(Cl)c(Cl)c1	0.79
O=C(NC1CCCCCC1)C1CCC(CNc2c(NC3CCCCC3)c(=O)c2=O)CC1 (stereo unspecified)	0.92
CCOc1cc(O)c(-c2n[nH]c(C)c2Oc2ccccc2)cc1CC	0.75

High-throughput results from PubChem.
